Reference: PubChem BioAssay
Several values for one entry are separate records, joined by “and”; a condition that tells them apart may be missing. Equal entries are not always repeated. Records with an inconclusive call do not appear. Activity calls are given as the source filed them.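 The calls were made as follows, unless noted: active = mean z-score across replicates of 1.96 or higher in either the MELAS or the Rieske mutant cell line; inactive = the rest.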

Experiments:
[1] = viability loss in pontine glioma line – cell-based, SU-DIPG-XXV, MIPE5.0, CellTiter-Glo, qHTS, dose response (AID 1347065; cut-off not given, nearly all actives have AC50 up to about 26 µM;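 also: cells exposed to compound for 48 hours before ATP readout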); conditions: CellTiter-Glo ATP luminescence
[2] = SU-DIPG-VI glioma cell viability, MIPE4.0 library, CellTiter-Glo luminescence, qHTS (AID 1347066; cut-off not given, nearly all actives have AC50 up to about 30 µM;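 also: cells exposed to compound for 48 hours before readout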); conditions: CellTiter-Glo ATP luminescence
[3] = JHH-DIPG-1 glioma cell viability, MIPE5.0 library, CellTiter-Glo luminescence, qHTS (AID 1347067; cut-off not given, nearly all actives have AC50 up to about 26 µM;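 also: cells exposed to compound for 48 hours before readout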); conditions: JHH-DIPG-1 glioma viability, CellTiter-Glo ATP luminescence
[4] = SU-DIPG-XXV glioma cell viability, MIPE5.0 library, qHTS (AID 1347068; cut-off not given, nearly all actives have IC50 up to about 30 µM)
[5] = phospholipid biosynthesis inhibitors in animal cells, primary screen, cell-based, LOPAC library, screen 4 (AID 1347384; call rule not given here); conditions: phospholipid biosynthesis inhibition screen, at 10 µM
[6] = survival rescue of mitochondrial mutant cells in low glucose, primary screen, MELAS cybrids, Rieske KO mouse fibroblasts, CellTiter-Glo (AID 1508586);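 also: z relative to plate mean and SD of compound and empty wells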
[7] = molecular target: NAD(+) hydrolase SARM1 (Homo sapiens) (UniProt Q6SZW1); test: SARM1 TIR NADase inhibitors, cell lysate, NAD-Glo luminescence (AID 1508614;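 active = compound whose remaining NAD level is above about 45 nM, limit read from the data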;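 also: higher remaining NAD means stronger inhibition of SARM1 NADase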); conditions: SAM-TIR HEK293T lysate NADase, at 1 µM, stronger effect = higher value
Sequence of NAD(+) hydrolase SARM1 (Homo sapiens) (Q6SZW1 whole entry, looked up): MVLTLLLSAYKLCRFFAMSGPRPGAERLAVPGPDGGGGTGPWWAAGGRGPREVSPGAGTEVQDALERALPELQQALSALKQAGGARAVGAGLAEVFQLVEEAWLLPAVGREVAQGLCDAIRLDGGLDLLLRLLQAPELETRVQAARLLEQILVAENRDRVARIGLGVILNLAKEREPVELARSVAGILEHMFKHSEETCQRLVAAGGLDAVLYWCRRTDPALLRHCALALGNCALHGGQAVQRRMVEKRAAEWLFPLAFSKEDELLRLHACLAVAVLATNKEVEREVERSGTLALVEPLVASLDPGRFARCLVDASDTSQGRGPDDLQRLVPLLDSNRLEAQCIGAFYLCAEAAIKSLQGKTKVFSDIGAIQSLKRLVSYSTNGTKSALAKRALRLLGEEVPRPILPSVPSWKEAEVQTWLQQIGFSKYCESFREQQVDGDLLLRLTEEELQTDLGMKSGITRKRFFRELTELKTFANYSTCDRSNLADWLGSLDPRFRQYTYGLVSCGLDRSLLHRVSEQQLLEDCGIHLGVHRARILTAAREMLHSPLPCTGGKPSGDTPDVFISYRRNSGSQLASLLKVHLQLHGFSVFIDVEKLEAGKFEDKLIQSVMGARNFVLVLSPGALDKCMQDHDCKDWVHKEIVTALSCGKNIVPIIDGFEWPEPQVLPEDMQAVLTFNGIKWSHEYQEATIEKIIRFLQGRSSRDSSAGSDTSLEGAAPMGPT

[8] = sensitizers of A549 cells to miR-34 induction, primary screen, imaging, A549 dox-inducible miR-34, nuclei and caspase counts (AID 1347080;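 active = compounds whose cell count with miR-34 switched on is under 0.7 times the count with it off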); conditions: A549 miR-34 inducible, Hoechst nuclei count, 48 h
[9] = molecular target: Mitogen-activated protein kinase 7 (Homo sapiens) (UniProt Q13164); test: ERK5 transactivation activators in reporter cells, primary screen, cell-based, HTS (AID 1508626;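 active = luciferase signal above three times the same-plate solvent-only control wells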;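 also: luciferase driven by Gal4-ERK5 fusion binding five Gal4 sites before minimal TATA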); conditions: HeLa Gal4-ERK5 transactivation, 18 h, at 5 µM, stronger effect = higher value
Sequence of Mitogen-activated protein kinase 7 (Homo sapiens) (Q13164 whole entry, looked up, the tested form may be a part): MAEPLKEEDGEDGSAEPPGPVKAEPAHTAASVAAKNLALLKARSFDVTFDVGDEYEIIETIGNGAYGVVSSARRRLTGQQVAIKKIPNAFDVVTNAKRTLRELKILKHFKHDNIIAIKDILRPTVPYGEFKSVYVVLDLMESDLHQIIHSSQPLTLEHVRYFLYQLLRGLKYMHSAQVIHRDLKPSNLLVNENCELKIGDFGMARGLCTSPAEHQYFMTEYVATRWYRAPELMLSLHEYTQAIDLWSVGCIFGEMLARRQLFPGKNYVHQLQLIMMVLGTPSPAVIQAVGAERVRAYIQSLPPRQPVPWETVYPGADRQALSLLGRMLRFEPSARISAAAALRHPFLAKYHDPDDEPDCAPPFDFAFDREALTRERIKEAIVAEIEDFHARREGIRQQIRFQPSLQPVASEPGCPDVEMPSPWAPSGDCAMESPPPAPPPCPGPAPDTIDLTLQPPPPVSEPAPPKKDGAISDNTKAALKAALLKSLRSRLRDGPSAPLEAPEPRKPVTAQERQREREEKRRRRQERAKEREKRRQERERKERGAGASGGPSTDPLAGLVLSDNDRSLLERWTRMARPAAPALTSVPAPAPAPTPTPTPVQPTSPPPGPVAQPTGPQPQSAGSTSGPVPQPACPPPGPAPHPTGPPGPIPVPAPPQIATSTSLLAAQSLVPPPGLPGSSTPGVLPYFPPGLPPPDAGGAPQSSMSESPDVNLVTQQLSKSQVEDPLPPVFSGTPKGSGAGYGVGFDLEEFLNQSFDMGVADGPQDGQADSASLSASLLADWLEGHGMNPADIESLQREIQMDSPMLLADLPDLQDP

[10] = LFS_MB_P medulloblastoma growth inhibition, cell-based, chromothripsis tumors, cisplatin or BGB combos (AID 1671449; in the data active = inhibition above about 80%;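 also: cells exposed for 96 hours; 0% = vehicle DMSO and 100% = killing by high DMSO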); conditions: LFS_MB_P medulloblastoma cells
[11] = HDN33 neuroblastoma growth inhibition, cell-based, chromothripsis tumors, cisplatin or BGB combos (AID 1671450; in the data active = inhibition above about 80%;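 also: cells exposed to compound for four days; 0% = vehicle DMSO and 100% = cell killing by high DMSO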); conditions: HDN33 neuroblastoma cells, stronger effect = higher value
[12] = ICB984 medulloblastoma cell growth inhibition, synergistic combos for chromothripsis tumors, cisplatin or BGB combos (AID 1671451; call rule not given here;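 also: cells exposed for 96 hours before readout; 0% = vehicle DMSO and 100% = killing by high DMSO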); conditions: ICB984 medulloblastoma cells, drug combinations, stronger effect = higher value
[13] = LFS_MB_1R medulloblastoma cell growth inhibition, synergistic combos for chromothripsis tumors, cisplatin or BGB combos (AID 1671452; in the data active = inhibition above about 80%;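 also: cells exposed for 96 hours before readout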); conditions: LFS_MB_1R medulloblastoma cells, stronger effect = higher value
[14] = HTB85 osteosarcoma cell growth inhibition, synergistic combos for chromothripsis tumors, BGB or cisplatin IC20 combos (AID 1671453; in the data active = inhibition above about 80%;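 also: cells exposed for 96 hours before readout; 0% = vehicle DMSO and 100% = high DMSO killing control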); conditions: HTB85 osteosarcoma cells, drug combinations, stronger effect = higher value
[15] = CRL2098 osteosarcoma cell growth inhibition, synergistic combos for chromothripsis tumors, BGB or cisplatin IC20 combos (AID 1671454; in the data active = inhibition above about 80%;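 also: cells exposed for 96 h before readout; 0% = vehicle DMSO and 100% = killing by high DMSO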); conditions: CRL2098 osteosarcoma cells, drug combinations, stronger effect = higher value
[16] = HD-MB03 medulloblastoma cell growth inhibition, synergistic combos for chromothripsis tumors, BGB or cisplatin IC20 combos (AID 1671455; in the data active = inhibition above about 83%;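 also: 0% = vehicle DMSO and 100% = high DMSO as cytotoxic control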); conditions: HD-MB03 medulloblastoma cells, stronger effect = higher value
[17] = viability rescue of complex I mutant cybrids, primary screen, cell-based, galactose medium, ATP luminescence (AID 1645843;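 active = z-score of at least 1.8 in each of two replicates, scored against plate mean and spread of sample wells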;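 also: positive z means more ATP and so rescue of galactose-driven cybrid death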); conditions: complex I mutant cybrid cells, 72 h, stronger effect = higher value
[18] = inhibitors of Cryptococcus chitosan production, flow cytometry, Cibacron Brilliant Red staining (AID 1347148; call rule not given here;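 also: compound exposure lasted three days at 37 degrees C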); conditions: Cryptococcus neoformans chitosan, stronger effect = lower value; at 10 µM unless noted
[19] = MELAS cybrid survival, CellTiter-Glo 48 h, stronger effect = higher value
[20] = Rieske KO mouse fibroblast survival, CellTiter-Glo 72 h
[21] = at 0.5 µM, stronger effect = higher value
[22] = measured here: combination with BGB IC20, at 0.005 µM
[23] = measured here: combination with BGB IC40, at 0.005 µM
[24] = measured here: combination with BGB IC40, at 0.05 µM
[25] = measured here: combination with cisplatin, at 0.5 µM, stronger effect = higher value
[26] = measured here: combination with cisplatin, at 5 µM, stronger effect = higher value
[27] = measured here: with BGB IC20 combination, at 0.5 µM
[28] = measured here: with cisplatin IC20 combination, at 0.5 µM
[29] = measured here: 5 uM single agent, at 5 µM
[30] = measured here: combination with cisplatin, at 0.5 µM
[31] = measured here: combination with cisplatin, at 5 µM
[32] = measured here: with BGB IC20, at 0.5 µM
[33] = measured here: with BGB IC20, at 5 µM
[34] = measured here: with cisplatin IC20, at 0.5 µM
[35] = measured here: with cisplatin IC20, at 5 µM
[36] = measured here: combination with BGB at IC20, at 0.5 µM
[37] = measured here: combination with cisplatin at IC20, at 0.5 µM
[38] = measured here: combo with BGB at IC20, at 0.5 µM
[39] = measured here: combo with cisplatin at IC20, at 0.5 µM

Oc1ccc(C2CNCCc3c2cc(O)c(O)c3Cl)cc1 (stereo unspecified)
outcome [1]: inactive | outcome [2]: inactive | outcome [3]: inactive | outcome [4]: inactive | outcome [5]: inactive | z-score [6, 19]: 0.526 (inactive) and 0.283 (inactive) | z-score [6, 20]: -0.363 and -0.533 | remaining NAD [7]: 10 nM (inactive)

S=P(N1CC1)(N1CC1)N1CC1
outcome [1]: inactive | outcome [2]: inactive | outcome [3]: inactive | outcome [4]: inactive | fold change ([8]; stronger effect = lower value, cell number ratio, induced over uninduced): 0.906 (inactive) | fold change ([8]; measured here: relative caspase fold change +Dox/-Dox): 2.37 | cell count ([8]; measured here: total cells with miR-34 induction, stronger effect = lower value): 2790 | cell count ([8]; measured here: total cells without miR-34 induction): 3080 | remaining NAD [7]: 10 nM (inactive) | luciferase signal [9]: 40 AU (inactive) | inhibition [10, 21]: -23.2% (inactive) and -26.3% (inactive) | inhibition [10, 22]: 4.28% and -9.96% | inhibition [10, 23]: -18.6% and -23.3% | inhibition [10, 24]: -9.26% and -20.5% | inhibition [10, 25]: -29.9% and -42.7% | inhibition [10, 26]: -29% and -10.5% | inhibition ([11]; BGB combo, at 5 µM): 10.9% and 17% | inhibition ([11]; at 0.5 µM): -22.8% (inactive) and -4.61% (inactive) | inhibition ([11]; cisplatin combo, at 5 µM): -33.8% and -6.48% | inhibition [11, 27]: -8.9% and -5.09% | inhibition [11, 28]: -36% and 8.65% | inhibition ([11]; single agent, at 5 µM): -17.8% and -15.5% | inhibition ([12]; BGB IC20 combo, at 0.005 µM): -28.8% and -30.2% | inhibition ([12]; BGB IC40 combo, at 0.005 µM): -42.6% and -1.02% | inhibition ([12]; BGB IC40 combo, at 0.05 µM): -71.3% and -1.28% | inhibition ([12]; at 0.5 µM): -28.5% (inactive) and -18.4% (inactive) | inhibition ([12]; cisplatin combo, at 0.05 µM): -78.1% and -1.28% | inhibition ([12]; cisplatin combo, at 0.5 µM): -36.2% and -27% | inhibition ([12]; cisplatin combo, at 5 µM): -39.5% and -6.98% | inhibition [12, 29]: -8.68% and -10.4% | inhibition ([13]; at 0.5 µM): -9.66% (inactive) and -3.23% (inactive) | inhibition [13, 24]: -28.2% and 8.25% | inhibition [13, 30]: -26.8% and 11.1% | inhibition [13, 31]: -75% and -8.13% | inhibition ([14]; at 0.5 µM): -27.7% (inactive) and -19.6% (inactive) | inhibition [14, 32]: -28% and -46.5% | inhibition [14, 33]: 12.6% and 4.5% | inhibition [14, 34]: -41.1% and -12.7% | inhibition [14, 35]: -24.2% and -0.841% | inhibition ([14]; single agent, at 5 µM): -13.2% and -18.3% | inhibition ([15]; at 0.5 µM): -50.3% (inactive) and -34.6% (inactive) | inhibition [15, 36]: -22.9% and -20.1% | inhibition [15, 37]: -36.2% and -49.4% | inhibition ([16]; at 0.5 µM): -12.6% (inactive) and -4.94% (inactive) | inhibition [16, 38]: -12.8% and -2.1% | inhibition [16, 39]: -11.1% and -9.72%

CN1C(C(=O)Nc2ccccn2)=C(O)c2sccc2S1(=O)=O
outcome [1]: inactive | outcome [2]: inactive | outcome [3]: inactive | outcome [4]: inactive | z-score [6, 19]: -0.378 (inactive) and 0.116 (inactive) and -0.742 (inactive) | z-score [6, 20]: 0.123 and -0.0171 and -1.25 | remaining NAD [7]: 10 nM (inactive) | luciferase signal [9]: 180 AU (inactive) | z-score [17]: -0.07 (inactive)

CN1CCC(=C2c3ccccc3CC(=O)c3sccc32)CC1
outcome [1]: inactive | outcome [2]: inactive | outcome [3]: inactive | outcome [4]: inactive | outcome [5]: inactive | z-score [6, 19]: -0.303 (inactive) and -0.251 (inactive) and -0.573 (inactive) | z-score [6, 20]: -0.862 and -0.369 and 0.333 | remaining NAD [7]: 10 nM (inactive) | luciferase signal [9]: 76 AU (inactive)

Nc1[nH]c(=O)ncc1F
outcome [1]: inactive | outcome [2]: inactive | outcome [3]: inactive | outcome [4]: inactive | z-score [6, 19]: -0.163 (inactive) and 0.671 (inactive) | z-score [6, 20]: 0.841 and -0.221 | remaining NAD [7]: 10 nM (inactive) | z-score [17]: 0.61 (inactive) | inhibition [10, 21]: 35.6% (inactive) | inhibition [10, 22]: -27.5% | inhibition [10, 23]: -28.3% | inhibition [10, 24]: -22% | inhibition [10, 25]: 56.8% | inhibition [10, 26]: -29.9% | inhibition ([11]; BGB combo, at 5 µM): -19.9% | inhibition ([11]; at 0.5 µM): -18.6% (inactive) | inhibition ([11]; cisplatin combo, at 5 µM): -41.9% | inhibition [11, 27]: -4.48% | inhibition [11, 28]: -14.6% | inhibition ([11]; single agent, at 5 µM): 9.06% | inhibition ([12]; BGB IC20 combo, at 0.005 µM): -28.5% | inhibition ([12]; BGB IC40 combo, at 0.005 µM): -43.6% | inhibition ([12]; BGB IC40 combo, at 0.05 µM): -8.87% | inhibition ([12]; at 0.5 µM): -40.6% (inactive) | inhibition ([12]; cisplatin combo, at 0.05 µM): -8.87% | inhibition ([12]; cisplatin combo, at 0.5 µM): -57.1% | inhibition ([12]; cisplatin combo, at 5 µM): -45.6% | inhibition [12, 29]: -3.48% | inhibition ([13]; at 0.5 µM): -37.2% (inactive) | inhibition [13, 24]: -0.509% | inhibition [13, 30]: -34.6% | inhibition [13, 31]: -0.132% | inhibition ([14]; at 0.5 µM): -19.7% (inactive) | inhibition [14, 32]: -43% | inhibition [14, 33]: -34% | inhibition [14, 34]: -6.71% | inhibition [14, 35]: -6.3% | inhibition ([14]; single agent, at 5 µM): -19.7% | inhibition ([15]; at 0.5 µM): -73.3% (inactive) | inhibition [15, 36]: -56.9% | inhibition [15, 37]: -90.3% | inhibition ([16]; at 0.5 µM): 5.78% (inactive) | inhibition [16, 38]: 2.74% | inhibition [16, 39]: 10.4%

CCOC(=O)C(C)(C)Oc1ccc(Cl)cc1
outcome [1]: inactive | outcome [2]: inactive | outcome [3]: inactive | outcome [4]: inactive | fold fluorescence [18]: 5.04 (inactive) | outcome [5]: inactive | z-score [6, 19]: 0.307 (inactive) and -1.09 (inactive) | z-score [6, 20]: -0.506 and -1.36 | remaining NAD [7]: 10 nM (inactive) | luciferase signal [9]: 44 AU (inactive) | z-score [17]: 0.15 (inactive) and 0.675 (inactive)

NC(CO)C(=O)NNCc1ccc(O)c(O)c1O (stereo unspecified)
outcome [1]: inactive | outcome [2]: inactive | outcome [3]: inactive | outcome [4]: inactive | outcome [5]: inactive | z-score [6, 19]: -0.395 (inactive) and 0.597 (inactive) and -0.0244 (inactive) | z-score [6, 20]: 0.352 and -0.231 and -1.37 | remaining NAD [7]: 10 nM (inactive) | luciferase signal [9]: 132 AU (inactive) | z-score [17]: -1.5 (inactive) and -0.255 (inactive)

NS(=O)(=O)c1cc2c(cc1Cl)NC(C(Cl)Cl)NS2(=O)=O (stereo unspecified)
outcome [1]: inactive | outcome [2]: inactive | outcome [3]: inactive | outcome [4]: inactive | z-score [6, 19]: -0.307 (inactive) and 0.588 (inactive) and 0.372 (inactive) | z-score [6, 20]: 0.662 and 0.211 and -0.506 | remaining NAD [7]: 10 nM (inactive) | luciferase signal [9]: 48 AU (inactive) | z-score [17]: -0.19 (inactive)

Nc1nnc(-c2cccc(Cl)c2Cl)c(N)n1
outcome [1]: inactive | outcome [2]: inactive | outcome [3]: inactive | outcome [4]: inactive | outcome [5]: inactive | z-score [6, 19]: 1.04 (inactive) and -0.0755 (inactive) and -0.75 (inactive) | z-score [6, 20]: -2.18 and 0.0455 and -0.484 | remaining NAD [7]: 10 nM (inactive) | luciferase signal [9]: 44 AU (inactive) | z-score [17]: 0.675 (inactive) and 0.31 (inactive) and 0.775 (inactive)
